Assay results reported in PubChem BioAssay AID449739 (Vanderbilt High Throughput Screening Facility, 2010).
Screen size: about 100,000 compounds; about 4,200 (4.2%) were called active.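 How the source made its calls: active means single-dose well whose peak fluorescence ratio is a statistical outlier from its plate by either plate-standardised score or position-corrected B-score; inactive means the rest.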 Many of the other results were omitted from the sample, so actives are more common in it than they were.

The molecules below were run against Voltage-dependent T-type calcium channel subunit alpha-1H (Homo sapiens) (UniProt O95180) (assay: Cav3.2 calcium influx blockers – cell-based, Fluo-4 calcium fluorescence, FDSS, MLSMR library, primary screen (AID 449739)). Details: Cav3.2-expressing cells, at 10 µM, hits give low values.
Sequence of Voltage-dependent T-type calcium channel subunit alpha-1H (Homo sapiens) (O95180 whole entry, looked up): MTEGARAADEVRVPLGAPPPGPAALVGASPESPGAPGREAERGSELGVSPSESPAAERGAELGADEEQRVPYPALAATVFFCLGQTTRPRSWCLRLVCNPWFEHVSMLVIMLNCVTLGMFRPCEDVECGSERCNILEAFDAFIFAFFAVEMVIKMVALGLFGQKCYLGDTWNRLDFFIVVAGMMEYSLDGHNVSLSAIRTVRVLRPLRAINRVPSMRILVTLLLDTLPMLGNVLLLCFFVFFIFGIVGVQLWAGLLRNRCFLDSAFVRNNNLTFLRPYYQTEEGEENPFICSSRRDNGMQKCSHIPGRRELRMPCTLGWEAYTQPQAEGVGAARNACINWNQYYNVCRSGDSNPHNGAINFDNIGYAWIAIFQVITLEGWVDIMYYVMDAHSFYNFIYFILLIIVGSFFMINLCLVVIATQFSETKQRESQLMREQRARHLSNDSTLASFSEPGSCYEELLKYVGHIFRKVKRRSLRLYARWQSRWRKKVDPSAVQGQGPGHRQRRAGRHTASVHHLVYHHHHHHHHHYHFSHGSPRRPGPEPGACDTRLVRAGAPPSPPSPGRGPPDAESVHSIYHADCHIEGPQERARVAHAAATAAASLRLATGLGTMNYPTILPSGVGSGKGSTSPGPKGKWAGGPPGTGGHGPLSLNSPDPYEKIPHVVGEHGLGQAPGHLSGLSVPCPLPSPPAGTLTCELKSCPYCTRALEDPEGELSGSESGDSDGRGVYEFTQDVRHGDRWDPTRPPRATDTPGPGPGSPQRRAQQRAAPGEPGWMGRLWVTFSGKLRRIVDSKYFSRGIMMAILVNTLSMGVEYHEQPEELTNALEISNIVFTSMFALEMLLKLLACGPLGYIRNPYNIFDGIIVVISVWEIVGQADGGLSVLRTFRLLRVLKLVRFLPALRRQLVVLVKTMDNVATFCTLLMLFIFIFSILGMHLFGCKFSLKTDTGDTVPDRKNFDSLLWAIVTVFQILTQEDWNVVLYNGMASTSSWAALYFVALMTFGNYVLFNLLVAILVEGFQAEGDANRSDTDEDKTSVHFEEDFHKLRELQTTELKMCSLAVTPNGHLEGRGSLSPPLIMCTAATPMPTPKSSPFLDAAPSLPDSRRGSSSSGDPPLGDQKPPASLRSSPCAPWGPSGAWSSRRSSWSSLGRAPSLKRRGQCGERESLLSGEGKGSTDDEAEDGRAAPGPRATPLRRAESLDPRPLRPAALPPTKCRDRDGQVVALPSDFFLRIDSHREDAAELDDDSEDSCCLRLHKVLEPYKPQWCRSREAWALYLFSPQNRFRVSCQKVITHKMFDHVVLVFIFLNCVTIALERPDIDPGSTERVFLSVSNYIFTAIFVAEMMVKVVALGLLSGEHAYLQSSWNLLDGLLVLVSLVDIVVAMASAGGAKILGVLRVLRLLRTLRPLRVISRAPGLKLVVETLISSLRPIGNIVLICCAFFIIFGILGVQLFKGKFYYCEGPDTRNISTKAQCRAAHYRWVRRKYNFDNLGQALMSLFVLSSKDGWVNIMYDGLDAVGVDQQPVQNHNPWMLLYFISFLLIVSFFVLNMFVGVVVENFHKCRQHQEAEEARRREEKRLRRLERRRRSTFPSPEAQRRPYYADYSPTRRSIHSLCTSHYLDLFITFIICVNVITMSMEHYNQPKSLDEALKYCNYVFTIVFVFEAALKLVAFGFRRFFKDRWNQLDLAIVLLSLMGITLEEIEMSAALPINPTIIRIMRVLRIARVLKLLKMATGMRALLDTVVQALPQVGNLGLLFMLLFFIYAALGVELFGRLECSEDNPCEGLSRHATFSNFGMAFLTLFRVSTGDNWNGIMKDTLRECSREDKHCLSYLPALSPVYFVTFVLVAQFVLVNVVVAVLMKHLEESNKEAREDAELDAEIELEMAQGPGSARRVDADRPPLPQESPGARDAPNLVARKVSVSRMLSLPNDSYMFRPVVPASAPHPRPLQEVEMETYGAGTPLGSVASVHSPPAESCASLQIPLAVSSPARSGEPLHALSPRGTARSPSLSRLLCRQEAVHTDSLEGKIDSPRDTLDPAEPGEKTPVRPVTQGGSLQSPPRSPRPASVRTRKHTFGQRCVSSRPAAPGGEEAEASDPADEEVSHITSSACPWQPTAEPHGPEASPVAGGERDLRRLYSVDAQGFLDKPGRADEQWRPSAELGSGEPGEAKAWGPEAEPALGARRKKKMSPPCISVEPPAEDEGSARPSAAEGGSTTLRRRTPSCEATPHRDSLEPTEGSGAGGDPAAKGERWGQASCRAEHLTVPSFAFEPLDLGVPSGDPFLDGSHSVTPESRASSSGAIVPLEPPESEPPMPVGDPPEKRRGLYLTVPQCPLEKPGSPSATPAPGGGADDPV

B-score, inactive:
Cc1ccc(S(=O)(=O)Oc2ccc(/C=N/NC(=O)c3c(Cl)cnn3C)cc2)cc1 0.419, CCO[C@H]1OC(C(=O)N2CCOCC2)=C[C@@H](c2ccc3c(c2)OCO3)[C@@H]1CCCO -0.694, COc1ccccc1NC(=O)CC(NCCN(C)C)C(=O)O (stereo unspecified) -0.277, CC1=NN(C(=O)Cc2ccc(C)cc2)C(O)(c2cccnc2)C1 (stereo unspecified) 0.437, O=C(CN1CCN(S(=O)(=O)/C=C/c2ccccc2)CC1)NC(=O)NCc1ccco1 0.253, C1=C(CCNc2ncnc3c2cnn3-c2ccccc2)CCCC1 -0.0964, Cc1onc(-c2c(Cl)cccc2Cl)c1C(=O)c1c[nH]c(C(=O)NC2CC2)c1 0.359, Cc1ccccc1CS(=O)(=O)CC1(O)CCN(C(=O)c2cccc(C(F)(F)F)c2)CC1 0.394, N=c1c2c(-c3ccccc3)c(-c3ccccc3)oc2ncn1Cc1ccco1 -2.43, CC(C)(C)NCC(O)COc1cccc2[nH]c(=O)[nH]c12 (stereo unspecified) 2.63, Cc1cccc(NC(=S)NCc2ccc3[nH]c4c(c3c2)CCCC4)c1 -3.54, Cn1c(=O)n(C)c2cc(/C=N/NC(=O)c3cccc(Br)c3)ccc21 1.83, C=CCn1c(SCn2nnc3ccccc3c2=O)nnc1-c1ccc(Cl)cc1 -1.02, COc1ccc(COCCN2CCN(S(=O)(=O)c3ccccc3)CCC2=O)cc1 -0.361, CC(Cc1cccs1)NC(=O)NC1CCCCC1 (stereo unspecified) -2.2, CC1(C)Cc2ccccc2-c2nc(CN3CCOCC3)[nH]c(=O)c21 -0.167, CC1=C(N2CCN(c3ncccn3)CC2)CCC1=O 0.282, C=CCOC(=O)C1=C(C)NC(C)=C(C(=O)OCC=C)C1c1cccs1 -3.25, CC(C)(C)CN1C(=O)C(=O)NC[C@H]1Cc1cccc2ccccc12 0.844, CSc1ccc(S(=O)(=O)NCc2ccc(Cl)cc2)cc1 -1.35, Cc1c(CCO)c(=O)[nH]n1C(=O)c1c(F)cccc1F 0.442, CCN(c1ccccc1)S(=O)(=O)c1ccc(NC(=O)C(C)(C)C)cc1 -0.778, COc1cccc(NC(=S)N(CCc2c(C)[nH]c3ccccc23)Cc2ccco2)c1 -2.67, O=c1[nH]n(-c2cccc(Cl)c2)c2ncccc12 0.173, O=C(NCCCN1CCOCC1)c1cc2c(s1)CCC2 0.565, C=C1C2C[C@H](O)C(C)(C)[C@@]2(O)[C@H](O)C[C@]23C[C@@](C)(O)[C@H](CC[C@H]12)[C@H]3O (stereo partly specified) 0.00132, O=c1cc(N2CCN(Cc3ccccc3)CC2)c(-c2ccccc2)n[nH]1 0.119, COc1ccc(Br)cc1/C=N/n1c(C)nnc1C 0.564, O=C(COC(=O)c1ccc2c(c1)OCCO2)NCc1ccccc1 -0.412, CC(C)(C)c1ccc(C(=O)NCCC(=O)NCc2ccco2)cc1 -0.22, C=CCC1(C(=O)N(C)Cc2ccccc2)CCN(C(=O)OC(C)(C)C)CC1 -0.119, O=C(CSc1nc(C2CC2)nc2ccccc12)Nc1ccc2c(c1)OCCO2 0.0431, C#Cc1ccc([C@@H]2C=C(C(=O)O)O[C@H](OCCCCO)C2)cc1 -1.58, COC(=O)Cc1nc2ccccc2[nH]1 0.0867, CCC(C)[C@@H](C(=O)N1CCNCC1)n1cc(CCCCN)nn1 (stereo partly specified) 0.219, COC(C[C@H](O)CC(=O)COCc1ccccc1)OC 0.759, CCCCN=C1N/C(=C\c2ccco2)C(=O)N1c1ccccc1 0.203, O=C(Cc1ccc2c(c1)CCCC2)Nc1ccccc1Cl -0.144, Cc1ccc(-c2csc(N(Cc3ccco3)C(=O)c3cccs3)n2)cc1 -1.85, COC(C[C@@H](O)C[C@@H](O)[C@H](C)OCc1ccccc1)OC 0.484, C=C(C)C(=O)Nc1cccc(C2=NOC3(C2)C[C@H](C(N)=O)N(C(=O)C(c2ccccc2)c2ccccc2)C3)c1 (stereo partly specified) -0.703, C/C=C(\C)C(=O)N1CC2(CC(c3cccc(NC(=O)CCCCC)c3)=NO2)C[C@@H]1C(N)=O (stereo partly specified) -0.0964, Cn1c(=O)c2c(nc(SCC(=O)Nc3ccccc3N3CCCCC3)n2C)n(C)c1=O -0.936, Cc1ccc(NC(=S)NC(=O)c2ccc(-c3ccccc3)cc2)cc1 -0.678, CC(=O)Nc1cccc(/C(C)=N/NC(=O)c2ccccc2Cl)c1 0.407, Cc1noc(C)c1C(=O)N(CC(=O)NC1CCCC1)Cc1ccccc1F 0.408, O=C(ON=C1CCN(S(=O)(=O)c2ccccc2)CC1)c1ccc(Cl)cc1 0.782, CC(=O)Nc1ccccc1C(=O)C(=O)Nc1ccc(F)cc1 0.288, COc1ccc(NC(=O)c2cccc(NC(=O)c3ccco3)c2)c(OC)c1 -2.2, O=C(NCCCCCCCCCNC(=O)C(F)(F)F)C(F)(F)F -0.288, CCCC(=O)NC(Nc1ccccc1OC)C(Cl)(Cl)Cl (stereo unspecified) 0.143, C=CCSc1nnc2c(n1)-c1cccc3cccc-2c13 0.673, CC(C)(C)c1nc2ccccc2c(=O)n1N1C(=O)c2ccccc2C1=O -0.127, C[C@@H]1CC[C@]2(O[C@@H](CCO)C[C@H](O)[C@H]2O)O1 0.111, COc1ccc(CNC(=O)[C@@H]2CC=C[C@@H]3CCN(C4CC4)C(=O)[C@@H]32)cc1 1.86, CCOc1ccc(C2=CC(c3ccccc3)n3ncnc3N2)cc1 (stereo unspecified) -0.0885, Cc1ccccc1NC(=O)Cc1nnc(SCC(=O)N2CCN(c3ccccc3)CC2)n1C 0.445, COc1ccc(NC(=O)c2c(SC)nsc2SC)cc1 0.226, CCOc1ccc(NC(=O)CC2C(=O)N(c3ccccc3)C(=O)N2CCOC)cc1 (stereo unspecified) 0.221, CCOc1cccc(C(=O)Nc2cnn(Cc3ccccc3)c2)c1 -0.985, Cc1ccc(Cn2c(NC(=O)c3ccco3)nc3ccccc32)cc1 1.58, O=C(Nc1ccccc1)c1cccnc1Nc1ccccc1 0.697, Cc1ccc(NC(=O)C2CC(c3ccc(F)cc3)=NO2)cc1 (stereo unspecified) 0.0436, Nc1ccc(Nc2ccccc2)cc1 0.472, CC(C)C(OC(=O)c1cccs1)C(=O)NC1CCCCC1 (stereo unspecified) -0.509, CC(C)C(c1nnnn1C1CCCC1)N1CCN(c2ccccc2F)CC1 (stereo unspecified) -2.85, O=C(CSc1ncnc2c1cnn2CCc1ccccc1)Nc1ccc(F)cc1 0.0976, O=C(NCCSCc1ccccc1)c1ccc(Cl)c(S(=O)(=O)N2CCOCC2)c1 -3.48, Cc1cc([N+](=O)[O-])ccc1NCc1cccc([N+](=O)[O-])c1 0.0686, O=C(Nc1ccc(-c2csc(Nc3cccc(C(F)(F)F)c3)n2)cc1)c1cccc(C(F)(F)F)c1 0.00365, Cc1cc(C)cc(NC(=O)c2cccc(NC(=O)C3C4CC5OC(=O)C3C5C4)c2)c1 (stereo unspecified) -0.673, COC(C[C@@H]1O[C@@H]1C(=O)[C@@H](C)OCc1ccccc1)OC 0.0102

B-score, active:
Cc1ccc(C(=O)Nc2ccc3c(c2)OCO3)cc1S(=O)(=O)N1CCCCC1 -5.28, CCOc1ccc2nc(N3CCCN(C(=O)Nc4ccccc4C)CC3)c(C#N)cc2c1 -4.45, COc1ccc(OC)c(NC(=O)CCN2CCC(C)CC2)c1 -3.95, Cc1ccccc1-c1nc(CS(=O)(=O)CC(=O)N2CCc3ccccc3C2)c(C)o1 -4.63, O=C(CN1CCN(C(=O)c2ccco2)CC1)Nc1ccc(Cl)c(C(F)(F)F)c1 -6.28, O=c1c2ccccc2nc(N/N=C/c2ccccc2)n1O -5.17, COCCCn1c(Cc2csc(Nc3cccc(Cl)c3)n2)nnc1SCC(=O)OC1CCCCC1 -7.39, Cn1c(Cc2cccc3ccccc23)nnc1SCC(=O)N1CCN(c2cccc(Cl)c2)CC1 -6.61, Cc1ccc2cc(CCNC(=O)c3c(-c4ccccc4Cl)noc3C)c(=O)[nH]c2c1 -4.54, Clc1ccc(COn2c(-c3ccc(Cl)cc3Cl)nc3ncccc32)cc1 -5.63, CC(=O)C1=C(C)NC(C)=C(C(C)=O)C1c1cn(-c2ccccc2)nc1-c1cccs1 -3.89, CS(=O)(=O)N(CC(=O)Nc1ccc(Cl)c(Cl)c1)C1CCCCC1 -4.14, O=C(Cc1c[nH]c2ccccc12)OCCOC(=O)Cc1c[nH]c2ccccc12 -6.55, COc1cc(Br)cc(/C=N/c2ncn[nH]2)c1O -3.11, CC1Cc2ccccc2N1CC(=O)Nc1ccc2c(c1)OC(F)(F)O2 (stereo unspecified) -4.17, Cc1ccc(C(=O)N/C(=C/C=C/c2ccccc2)C(=O)NCc2ccco2)cc1 -4.77, COc1ccc(C(=O)CSc2nnc(COc3ccccc3)n2Cc2ccco2)cc1 -4.51, CC(Oc1ccc2ccccc2c1)C(=O)NNC(=S)NC(=O)c1ccco1 (stereo unspecified) -7.25, C/C(=N\NS(=O)(=O)c1ccc(Br)cc1)c1cccs1 -5.02
